# Source: PubChem BioAssay (National Center for Advancing Translational Sciences (NCATS))
# Only some compounds are listed: those with a hit (about 1.3% of all), similar ones and a draw of the others.
# EPAC2 ag: agonists of human EPAC2 (RAPGEF4) | EPAC2 activation, biochemical qHTS; response scale: 100% = 6.5 mM cAMP response | Potency, µM (series often up to 154 µM), without a hit: top-dose activation, usual class: activators | hit rate 0.079% among 360,000; note: nearly all actives have a fitted effect of over 50% in size
#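 Each well held 100 nM EPAC2, 250 nM RAP1B-BODIPY-GDP and 50 uM GDP. Fluorescence, read at 5-min intervals to 30 min, was referenced to a 6.5 mM cAMP positive control.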
# EPAC1 ag: agonists of human EPAC1; Potency, µM (titrated, usually from 154 µM), for inactives: at the top dose activation, usual class: activators; hit rate 0.073% among 360,000; EPAC1 agonist qHTS, biochemical assay; response scale: 100% = response to 6.5 mM cAMP; AID 720707; note: nearly all actives have a fitted effect of over 60% in size
#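 EPAC1 100 nM, Rap1B–BODIPY-GDP 250 nM, unlabeled GDP 50 uM; compound titration; 5 min RT; kinetic read ex480/em540 at 5-min intervals ×30 min; data normalized to 6.5 mM cAMP agonist control.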
# EPAC2 antagonist: EPAC2 (human) antagonism; Q8WZA2; EPAC2 GEF exchange of Rap1B-BODIPY-GDP, fluorescence; Potency, µM (doses to about 114 µM), for the others: top-dose activity, negative = inhibition, usual class: inhibitors; hit rate 0.18% among 360,000; note: % is set by controls: 0 for no effect and ±100 for the full control effect; nearly all actives have a fitted effect of over 45% in size
# 12-LOX inh: blocks human arachidonate 12S-lipoxygenase; purified 12hLO, xylenol orange hydroperoxide absorbance; Potency, µM (doses to about 108 µM), inactives show at the top dose activity change, negative = inhibition, actives largely listed as inhibitors; P18054; hit rate 1.1% among 580,000; AID 1671190; note: % is set by controls: 0 for no effect and ±100 for the full control effect
#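 Purified human 12hLO (150 nM final) in 25 mM Hepes, 0.01% Triton X-100, pH 7.0 was preincubated 15 min at room temperature with compound. Then 40 uM arachidonic acid was added, 30 min. Hydroperoxide was read by Fe-XO absorbance ratio 573/405 nm.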
# USP1 inh: blocks the human USP1/UAF1 deubiquitinase complex | AID 743255 | Potency, µM (highest dose often 57.1 µM), without a hit: top-dose activity change, negative = inhibition, usual class: inhibitors | O94782 | hit rate 0.23% among 390,000 | recombinant USP1/UAF1, Ub-Rhodamine cleavage fluorescence; note: % is set by controls: 0 for no effect and ±100 for the full control effect; nearly all actives have a fitted effect of over 60% in size
#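 USP1/UAF1 complex (1 nM) preincubated 15 min at room temperature with compound, then Ub-Rho substrate (150 nM final) added. Kinetic fluorescence at 480/540 nm over 6 reads at 60 s intervals; 50 mM HEPES pH 7.8, 0.5 mM EDTA, 0.1 mg/ml BSA, 1 mM TCEP, 0.01% Tween-20.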
# EPAC1 antagonist: EPAC1 (human) antagonism. EPAC1 GEF assay, Rap1b-BODIPY-GDP exchange fluorescence. AID 720709. hit rate 0.14% among 360,000. O95398. Potency, µM (top dose mostly 115 µM), for the others: at the highest dose activity change, negative = inhibition, most hits filed as inhibitors;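 note: plate controls were vehicle for no effect and positive control for full effect; nearly all actives have a fitted effect of over 50% in size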
# Active calls of the source: *; ? = inconclusive; / = no result given; ! = not confirmed by another sample; [ ] = remark or other dose. Calls come from the whole dose curve; as a rule, active = well fitted curve in the direction sought with a large enough effect; inconclusive = small, poorly fitted or top-dose-only effect, or another doubt; inactive = no such curve, though single readings can be large; an effect the other way counts as inactive or inconclusive. Potency is the fitted concentration of half-maximal effect.
SMILES,EPAC2 ag,EPAC1 ag,EPAC2 antagonist,12-LOX inh,USP1 inh,EPAC1 antagonist
COc1cccc(NC(=O)C(Nc2ccccc2)c2ccccc2F)c1 (centres undefined),/,/,/,0.5%,/,/
Cn1cc([C@]2(O)C(=O)Nc3ccc(OC(F)(F)F)cc32)c2ccccc21,-6.5%,-18.0%,22.4µM*,-20.0%,/,-15.1%
CCCCCCCCOc1ccc(C(CC(=O)c2ccccc2)CC(=O)c2ccccc2)cc1,/,/,/,0.9%,/,/
N#CC1(Br)C(=N)c2ccccc2CC12CCCCC2 (centres undefined),/,/,/,0.562µM*,/,/
Cc1ccc(C(=O)C2=C(O)C(=O)N(Cc3ccco3)C2c2cccc(Cl)c2)o1 (centres undefined),4.2%,-9.3%,2.4%,25.1µM*,-18.6%,-4.2%
Cc1[nH]c2ccccc2c1C(=O)C(=O)NCCCC(N)=O,/,/,/,59.5%,/,/
Oc1c(Cl)cc(Cl)c2cccnc12,4.0%,9.4%,7.3%,20µM*!,-19.5%,1.8%
COc1ccc(CN2CCN(C(=O)c3cccc4ccccc34)CC2)cc1Br,7.4%,17.6%,-14.7%,0.562µM*,-20.6%,-5.2%
O=C(O)CC12CC3CC(Br)(C1)CC(CC(=O)O)(C3)C2,/,/,/,13.5%,/,/
O=C1ON=C(c2ccccc2)/C1=C/c1ccccc1,-6.9%,-11.4%,?,6.31µM*,-15.5%,-27.7%
CCOC(=O)c1ccc(N2C(=O)c3cccc4c(C(=O)O)ccc(c34)C2=O)cc1,6.1%,1.5%,13.7%,15.8µM*,-8.3%,-6.3%
CCCCC(=O)Nc1cc(C)c(O)c(-c2nc3ccccc3o2)c1,/,/,/,8.7%,/,/
O=C(CCCN1C(=O)/C(=C/c2cccs2)SC1=S)Nc1ccccn1,2.3%,-2.9%,4.8%,-15.2%,-14.9%,-0.5%
CC(C)(C)c1ccc(-c2n[nH]c(=S)n2Cc2ccccc2)cc1,-6.3%,-9.9%,3.2%,?,-24.0%,-12.1%
Oc1ccc(/C=N/Nc2cc(N3CCOCC3)nc(N3CCOCC3)n2)cc1O,8.9%,11.7%,-5.0%,?,-14.6%,-19.2%
C=CCSc1ccccc1NC(=O)c1cc(C)cc(C)c1,/,/,/,35.5µM*,/,/
S=C(NCCc1ccccc1)N/N=C/c1ccccc1Cl,13.0%,15.0%,-9.6%,39.8µM*,-1.3%,-21.2%
COc1cc(OC)c(C=NNC(=S)NC23CC4CC(CC(C4)C2)C3)c(OC)c1,6.4%,24.4%,-11.3%,12.6µM*,-3.3%,-12.1%
O=C(NCc1cccc(Cl)c1)c1ccc(-n2ccnc2)c2ccoc12,9.8%,-5.0%,-13.0%,39.8µM*,/,?
CC1=NOC(=O)/C1=C\c1ccc(-c2cccc(Cl)c2)o1,-8.7%,-13.7%,-29.7%,/,?,-10.9%
COC(=O)c1ccc(C2/C(=C(\O)c3cccc(OC)c3)C(=O)C(=O)N2c2ccccn2)cc1 (centres undefined),/,/,/,1.12µM*,/,/
CCN(Cc1cccc(NC(=O)c2ccc(C3SCCCS3)cc2)c1)C(=O)C(F)(F)F,/,/,/,1.1%,/,/
CC(Sc1nc2cc(S(=O)(=O)N(C)C)ccc2o1)C(=O)NC1CC1 (centres undefined),/,/,/,-15.9%,/,/
COc1cc(/C=N/NC(N)=S)ccc1OCC(=O)Nc1ccc(C)cc1,-8.0%,3.5%,-1.7%,?,2.3%,0.7%
CC1OC(Nc2cccc3ccccc23)C(O)C(O)C1O (centres undefined),7.3%,5.7%,15.6%,-22.7%,22.4µM*,-0.3%
SMILES,EPAC2 ag,EPAC1 ag,EPAC2 antagonist,12-LOX inh,USP1 inh,EPAC1 antagonist
COc1ccc(NC(=O)[C@@H]2C[C@@H](c3cccc(C(F)(F)F)c3)N(C)C2)cc1,/,/,/,3.5%[176 µM],/,/
COc1ccccc1-c1noc(-c2ccc(S(=O)(=O)N3CCOCC3)o2)n1,/,/,/,6.0%,/,/
CCCC1CCc2c(sc(NC(C)=O)c2C#N)C1 (centres undefined),/,/,/,0.0%,/,/
O=C1c2cc(Br)ccc2N(Cc2ccc(Br)cc2)S(=O)(=O)C1c1cc(Cl)c(Cl)cc1[N+](=O)[O-] (centres undefined),-10.6%,-10.3%,20µM*,/,?,56.2µM*
C/C(=N\NC(=S)NCc1ccccc1)c1ccc(C)o1,6.0%,-4.4%,-9.2%,15.8µM*,-7.2%,-2.5%
Cc1[nH]n(-c2ncc(-c3ccccc3)s2)c(=O)c1C(c1ccc(Cl)cc1)C(C#N)C#N (centres undefined),2.1%,-8.8%,-8.2%,?,?,50.1µM*
COc1cccc(-c2cncnc2Nc2ccccc2)c1,/,/,/,39.8µM*,/,/
CSc1ncccc1C(=O)OCc1ccccc1,19.5%,2.2%,-5.3%,-20.9%,3.2%,2.5%
CC(=O)Nc1ccc2nc(SCc3ccc(Cl)cc3)sc2c1,/,/,/,20µM*,/,/
Cc1oc2c(cc(NS(=O)(=O)c3ccc(Cl)cc3)c3ccccc32)c1C(=O)O,5.8%,-4.6%,0.7%,39.8µM*,-21.6%,?
COc1cc2c(cc1OC)-c1cc(NC3CCCCCCC3)nc(=O)n1CC2,-0.2%,1.4%,4.4%,66.1%,-25.3%,12.8%
CCOc1cc(NC(=S)Nc2ccccc2OC)c(OCC)cc1NC(=O)c1ccccc1C,14.8%,14.0%,-4.0%,44.7µM*,-9.0%,0.8%
COc1ccc2nc3ccccc3nc2c1NC(=O)c1ccc(Cl)cc1Cl,100µM*,?,193.5%,-15.1%,253.8%,20.9%
C/C(=N\NC(=S)NCCc1ccccc1)c1ccc(C)cc1,11.8%,17.1%,-3.4%,39.8µM*,-6.1%,0.0%
CC1CCN(C(=O)C(=O)N2CCN(c3nc(-c4ccco4)c4c(c3C#N)CCCC4)CC2)CC1,/,/,/,31.6µM*,/,/
COc1ccc(C(=O)NCC(=O)NCc2ccc3cc(OC)ccc3c2)cc1,/,/,/,16.2%,/,/
Oc1ccc(Nc2ccc3ccccc3c2)cc1,17.1%,3.8%,-6.4%,44.7µM*,-15.7%,-15.0%
CCC(=O)Nc1nonc1-c1ccc(Cl)cc1,/,/,/,12.4%,/,/
CC1(C)C=Cc2c(ccc3c2OC[C@H](c2ccc(O)cc2O)C3)O1,14.5%,-15.2%,-14.5%,?,-13.1%,-18.0%
COc1ccc(N2CCN(CC(O)COc3c(OC)cccc3OC)CC2)cc1 (centres undefined),2.0%,6.7%,14.5%,39.8µM*!,-18.0%,0.7%
Cc1ccc(NC(=O)N2CCc3c(C(=O)NC(C)C)cccc32)cc1,/,/,/,32.9%,/,/
CC1=NOC(=O)/C1=C\c1ccc(-c2ccccc2Br)o1,-6.6%,4.0%,?,5.62µM*,?,?
COC(=O)c1cc(COC(=O)c2cccnc2SC)oc1C,6.3%,11.7%,-13.3%,39.8µM*,-5.0%,-3.4%
O=C1Nc2ccccc2SC(c2ccccc2)C1O (centres undefined),-6.4%,1.5%,-1.9%,12.6µM*,-0.5%,?
COc1ccc(C2CC(=O)N3CN(c4ccccc4F)CSC3=C2C#N)cc1OC (centres undefined),6.6%,11.9%,-18.0%,?,-11.2%,-2.1%
Cc1ccc(-c2ccc(CCC(=O)O)n2-c2ccc(O)cc2)cc1,11.3%,4.0%,-10.9%,?,-3.0%,-19.5%
O=C1C=CC(=O)C(C2=C3C(=O)N(CCc4ccccc4)CC(=O)N3CCC2)=C1,-1.7%,14.4%,-1.0%,39.8µM*,-11.9%,-10.8%
